TSG101-PTAP inh = blocks PTAP/TSG101 interaction to inhibit HIV-1 budding; Fluorescence polarization, FITC-PTAP peptide / Tsg101 binding; 340,000 tested, under 10 active; Potency, µM (highest dose often 115 µM), for the others: at the top dose activity change, negative = inhibition, usual class: inhibitors; Q99816; active = well fitted inhibition curve with a large enough effect in the main read-out, with a control signal flat, not every such curve was filed as active; inconclusive = small, poorly fitted or top-dose-only effect, or effect the other way, or a change in a side signal; inactive = no such curve, though single readings can be large or run the other way; also: potency is read from the fitted curve at half-maximal effect; % of control where 0% means no effect
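Steps: Tsg101 binding domain dispensed (10 uM final), compounds pinned in DMSO, FITC-labeled PTAP-motif peptide added (50 nM final); after 20 min binding at room temperature, polarization measured.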
IL2 activator = activates IL-2 in a cell-based reporter assay. IL-2 activation reporter assay, cell-based qHTS; stimulated with anti-CD3/CD4/CD28 beads; in transgenic mouse T cells. activation, % (series mostly up to about 46 µM). actives 0.065% (n = 360,000). AID 652025; in the data active = activation above about 50%; inconclusive = mostly about 30% to 49%; also: 0% is about no effect
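First, unstimulated transgenic mouse T cells were exposed to compound for 60 min. Next, anti-CD3/anti-CD4-coated beads with anti-CD28 were added. Finally, after 18 h at 37 degrees C, EGFP and DsRed were imaged.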
TRPML1 inh = inhibitors of human TRPML1 channel | TRPML1-inducible cells, Ca2+ dye fluorescence, FDSS; hits give low values; inhibition of EC80 agonist-evoked calcium signal | Q9GZU1 | actives 0.02% (n = 390,000) | activity change, negative = inhibition, % (no concentration beside the values) | AID 624415; in the data active = activity change below about -50%; inconclusive = between about -30% and that limit;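 also: stimulus is agonist 54-4 at its EC80 concentration; % is scaled to controls: 0 for no effect and ±100 for the full control effect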
Target sequence (Q9GZU1 whole entry, looked up): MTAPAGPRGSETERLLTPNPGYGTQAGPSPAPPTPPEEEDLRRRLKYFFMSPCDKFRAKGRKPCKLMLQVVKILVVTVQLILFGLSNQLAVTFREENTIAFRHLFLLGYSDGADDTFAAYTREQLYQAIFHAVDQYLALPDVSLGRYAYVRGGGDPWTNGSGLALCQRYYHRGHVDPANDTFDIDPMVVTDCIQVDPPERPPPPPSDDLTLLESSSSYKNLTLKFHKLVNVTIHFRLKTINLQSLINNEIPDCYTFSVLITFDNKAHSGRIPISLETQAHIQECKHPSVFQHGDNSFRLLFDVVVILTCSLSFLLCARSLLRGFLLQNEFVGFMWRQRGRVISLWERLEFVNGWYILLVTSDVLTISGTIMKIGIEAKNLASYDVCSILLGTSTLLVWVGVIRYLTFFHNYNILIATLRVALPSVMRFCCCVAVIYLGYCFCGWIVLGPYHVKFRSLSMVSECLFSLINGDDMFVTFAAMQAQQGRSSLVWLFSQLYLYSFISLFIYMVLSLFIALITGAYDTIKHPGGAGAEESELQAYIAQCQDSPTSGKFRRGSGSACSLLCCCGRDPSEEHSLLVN
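TRPML1-DL cells, Tet-induced overnight (~16 h, 37 °C) at 1,500 cells/well, were loaded with Ca8 no-wash dye plus quencher for 45-90 min at room temperature. Compounds were pinned during FDSS kinetic reading; agonist 54-4 at EC80 (4 uM final) then added.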
TRPML1 ag = agonists of human TRPML1 channel; activation, % (no concentration beside the values); AID 624414; TRPML1-expressing cells, Ca2+ dye fluorescence, FDSS; actives 0.12% (n = 410,000); Q9GZU1; in the data active = activation above about 50%; inconclusive = mostly about 30% to 49%; also: 0% is about no effect
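Agonist activity was taken from a 110 s kinetic Ca2+ dye read on the FDSS after pinning compounds onto TRPML1-DL cells. The cells were seeded at 1,500/well with Tet inducer, incubated about 16 h, then dye-loaded at room temperature.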
PKM2 act = PKM2 (human) enzyme activation. actives 0.34% (n = 260,000). Potency, µM (highest dose often 57.5 µM), for inactives: at the top dose activation, hits mostly activators. P14618. purified PKM2, Kinase-Glo ATP luminescence, activation; response scale: 0% is enzyme alone, no compound. AID 1631; also: potency is read from the fitted curve at half-maximal effect; % is scaled to controls: 0 for no effect and ±100 for the full control effect; nearly all actives have a fitted effect of over 55% in size
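hPK-M2, >95% pure; 0.1 mM ADP / 0.5 mM PEP final; imidazole pH7.2 buffer w/ 7 mM MgCl2, 50 mM KCl; 1 h RT; Kinase-Glo lum. Intermediate enzyme activity for dual inhibitor/activator qHTS.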
BRCA1 expr up = BRCA1 expression activation. MCF7-BRCA1-FFLuc reporter, luminescence, 48 h; response scale: scaled: vehicle 0%, 10 µM genistein 100%. Potency, µM (top dose mostly 46.1 µM), without a hit: at the highest dose activation, most hits filed as activators. actives 1.1% (n = 380,000); also: potency is read from the fitted curve at half-maximal effect; nearly all actives have a fitted effect of over 80% in size
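MCF7-BRCA1-FFLuc cells, 2000/well in phenol-red-free MEM, attached 2 h then treated 48 h at 37 C. Luciferase luminescence read 15 min after reagent; normalized to genistein maximum activation (10microM) and DMSO, concentration-response fitted.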
An asterisk follows results filed as active; ? = inconclusive; nt = no result shown; [ ] = remark or other dose. This is a sample that favours compounds with a hit; in the whole collection about 1.3% have one here. Unless noted, calls follow the shape of the dose curve; as a rule, active = well fitted activation curve with a large enough effect; inconclusive = small, poorly fitted or top-dose-only effect; inactive = no such curve, though single readings can be large or run the other way.

SMILES	TSG101-PTAP inh	IL2 activator	TRPML1 inh	TRPML1 ag	PKM2 act	BRCA1 expr up
CCN1CCc2c(sc(NC(=O)CSc3ccccc3)c2-c2nc3ccccc3s2)C1	nt	nt	-14.4	70.2*	nt	-52.2%
CCOC(=O)C1CCCN(C(=O)CC(C)c2ccccc2)C1 (stereo not given)	-3.9%	-2.1	9.4	0.3	-5.2%	12.6µM*
CC(C)(C)c1ccc(C(=O)N2CCC2(C)C(=O)Nc2cccc(C#N)c2)cc1 (stereo not given)	nt	-0.7	nt	0.2	nt	-26.3%
CC(C)Oc1ccc(CNS(=O)(=O)c2ccc3c(c2)C(C)(C)C(=O)N3C)cc1	nt	nt	11.8	-0.3	nt	17.0%
O=C(NCCc1ccc(Cl)cc1)c1ccc(Br)s1	-0.3%	0.7	32.8	0.8	3.9%	3.55µM*
CCOC(=O)[C@]12CCCC=C1N(Cc1ccccc1)C(=O)[C@H](CC(=O)NCCc1ccccc1OC)C2	nt	0.5	nt	nt	nt	nt
COc1ccc(NC(=O)c2cnn(-c3ccccc3)c2C)cc1OC	1.4%	4.1	-0.3	0.0	-5.6%[11.5 µM]	3.98µM*
Cc1coc2cc3oc(=O)c(CCC(=O)N4CCCCC4)c(C)c3cc12	nt	nt	4.8	-0.2	nt	nt
COc1ccc(CCC(=O)NO)cc1	nt	nt	nt	-0.3	nt	-5.5%
Cc1ccc(Nc2ncnc(-n3cccc3)n2)cc1Cl	-2.4%	0.6	7.5	1.3	2.6%	6.31µM*
N#CC(C#N)=Cc1ccc(-c2ccc(S(=O)(=O)N=C(N)N)cc2)o1	-19.1%	-0.2	27.9	1.2	17.8µM*	-28.6%
CCOc1ccc(/C=C/c2ccnc3ccccc23)cc1OCC	nt	nt	nt	0.0	nt	-19.5%
COC(=O)c1ccc2c(c1)C(=O)/C(=C/c1ccc(C)cc1)O2	-2.2%	0.3	36.7	0.4	-12.3%	89.4%
Cc1nonc1CN(C)C(=O)c1cc(COc2ccc(F)cc2Cl)on1	-6.0%	-5.3	15.6	0.8	-0.7%	95.1%
C/C(=N/NC(=O)c1cccc(N2CCCC2=O)c1)c1ccncc1	-0.1%	-0.1	-6.7	-0.6	3.0%	8.91µM*
CCOC(=O)CC(=O)CSc1ncnc2c1cnn2-c1ccccc1	1.3%	-0.4	11.0	-1.1	5.9%	6.31µM*
COc1cccc(NS(=O)(=O)c2ccc3c(c2)n(C)c(=O)c(=O)n3C)c1	-4.9%	0.2	24.3	-0.7	1.12µM*	-0.4%
Cc1ccc(CCC(=O)NCc2ccccc2)o1	-2.1%	1.7	-3.0	-0.4	0.5%[11.5 µM]	17.4%
Cn1cccc1/C=N\NC(=O)C1COc2ccc(C(C)(C)C)cc2O1 (stereo not given)	-5.6%	-0.9	-13.2	0.8	nt	1.6%
C(=N\Nc1nc2ccccc2[nH]1)/c1ccc2c(c1)OCO2	-5.6%	-0.3	-3.7	0.9	-1.8%	12.6µM*
CN(C)c1ccc(CCc2ccnc3ccccc23)cc1	nt	nt	nt	-0.8	nt	8.9%
O=[N+]([O-])c1ccccc1/C=C/c1ccnc2ccccc12	nt	nt	nt	-1.0	nt	3.5%
Cc1ccc(-n2c(=O)[nH]c3c(C(N)=O)nc(-c4ccc(C)o4)nc32)cc1	-4.7%	0.0	-1.0	1.1	14.1µM*	-60.6%
COc1ccccc1NC(=O)CSc1ncc2c(n1)-c1ccccc1N(Cc1ccccc1C)S2(=O)=O	nt	nt	11.9	0.9	nt	nt
CCCc1nnc(NC(=S)Nc2ccccc2)s1	-3.3%	0.2	-0.8	0.2	-10.0%	2.24µM*
SMILES	TSG101-PTAP inh	IL2 activator	TRPML1 inh	TRPML1 ag	PKM2 act	BRCA1 expr up
COc1cccc(-c2ccnc3c(-c4ccc(F)cc4)c(C)nn23)c1	nt	nt	-14.2	-0.1	nt	0.0%
Cc1ncoc1C(=O)N1CCCC(C(=O)Nc2cccc(-c3ccc(F)cc3)c2)C1 (stereo not given)	-6.2%	-4.0	-8.1	53.4*	-3.1%	-6.2%
CCNc1ccc(/C=C2\C=Cc3ccccc32)cc1	nt	nt	nt	-0.3	nt	?
COc1ccc(CCNC(=O)c2nn(C)cc2Cl)cc1	-0.8%	-1.6	-1.7	-0.2	2.7%	7.94µM*
Cc1cc(C)nc(NC(=O)Nc2ccc3c(c2)OCO3)c1	-3.4%	0.2	-10.8	-0.7	-1.5%	?
N#C/C(=C\c1ccc(O)cc1)c1nc2ccccc2o1	-4.0%	57.3*	-20.4	9.3	0.3%	?
O=C1S/C(=C\C=C\c2ccco2)C(=O)N1c1ccccc1	-3.2%	-1.9	-11.4	-0.4	9.3%	3.55µM*
C/C(=C\C(=O)c1ccc(Br)cc1)Nc1ccc(Cl)cc1	0.6%	-0.5	66.9	3.0	6.0%	2.82µM*
Cc1cc(C)nc(CCNC(=O)c2cc(COc3ccccc3)on2)n1	-1.5%	0.3	-3.6	0.6	-6.6%	7.94µM*
CC1CCCN(c2ccc(C(=O)NCc3ccccc3)cn2)C1 (stereo not given)	-3.1%	1.2	-17.8	0.5	2.6%	6.31µM*
Cc1ccc2c(c1)N(C(=O)C1CCN(S(=O)(=O)c3c(C)noc3/C=C/c3ccccc3F)CC1)CCO2	nt	nt	18.5	1.4	nt	nt
Cc1cccc(NC(=O)Nc2cc(C)cc(C)n2)c1	-2.0%	0.4	20.9	0.4	-1.3%	3.55µM*
CC(C)C(=O)Nc1nnc(NC(=S)Nc2ccccc2)s1	-2.2%	-4.9	-11.1	1.0	-1.6%	10µM*
O=C(c1cc(COc2ccc(F)cc2F)on1)N1CC2C[C@@H]3CC1C[C@H](C2)C3	-2.7%	-4.7	29.7	4.9	nt	91.4%
Cc1ccc(S(=O)(=O)N2CC=C(C(=O)NCc3ccccc3)CC2)cc1	-0.5%	-2.3	-13.1	-0.4	?	0.0%
